In PubChem BioAssay:
Active and inactive are the calls of the source.

Tests used:
[1] = anti-His antibody binders, primary screen, artefact control for SMM control protein annotation, biochemical, small-molecule microarray, 635 nm fluorescence (AID 1128); conditions: anti-His Alexa647 antibody binding, higher = more signal;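 also: score merges feature fluorescence with signal-to-noise for each printed compound spot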
[2] = test system: Human papillomavirus type 1a E7 protein (residues 1-88); test: HPV1a E7 small-molecule binders, primary screen, biochemical, small-molecule microarray, residues 1-88, 635 nm (AID 1129); conditions: small-molecule microarray binding, fluorescence 635 nm; higher = more signal
[3] = target: Focal adhesion kinase 1 (Homo sapiens) (UniProt Q05397); test: small-molecule microarray binders of FAK, primary screen, biochemical, 635/667 nm fluorescence, BSA, DTT (AID 1130); conditions: PTK2 binding, 635 nm fluorescence, higher = more signal;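 also: composite of spot emission at 667 nm and signal to noise over triplicate slides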
[4] = test system: Fibrinogen (Alexa647-labelled); test: fibrinogen binders on compound microarrays, profiling panel, artefact control for SMM control-protein annotation, biochemical, small-molecule microarray, 635/667 nm fluorescence (AID 1131); conditions: fibrinogen-A647 binding fluorescence, higher = more signal;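 also: z-score merges 667 nm fluorescence with per-spot signal-to-noise over triplicate slides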
[5] = target: Follistatin (Homo sapiens) (UniProt P19883); test: follistatin binders on small-molecule microarrays, primary screen, biochemical, small-molecule microarray, 635/667 nm fluorescence (AID 1132); conditions: FST binding, 635 nm fluorescence, higher = more signal
[6] = target: Fibroblast growth factor 2 (Homo sapiens) (UniProt P09038); test: FGF2 binders on small-molecule microarrays, primary screen, biochemical, small-molecule microarray, 635/667 nm fluorescence (AID 1133); conditions: small-molecule microarray binding, FGF2, fluorescence 635/667; higher = more signal
[7] = mitochondrial membrane potential change in A549 cells, profiling panel, cell-based, JC-1 fluorescence, basal, 24 h, 100 nL (AID 1138); conditions: higher = more signal;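 also: A549 lung adenocarcinoma cells under basal conditions with no added stimulus; test concentration not given here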
Lefty1 = Lefty1 binders on small-molecule microarrays, primary screen, biochemical, small-molecule microarray, 635/667 nm fluorescence (AID 1139); conditions: small-molecule microarray binding, fluorescence 635/667; higher = more signal
[8] = test system: wheat germ agglutinin (Triticum aestivum), Alexa647-labelled; test: wheat germ agglutinin binders on compound microarrays, profiling panel, artefact control for SMM control-protein annotation, biochemical, small-molecule microarray, 635/667 nm fluorescence (AID 1140); conditions: WGA-A647 binding, 635 nm fluorescence, higher = more signal;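 also: score merges 667 nm feature emission with signal to noise over triplicate slides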
[9] = target: Luciferin 4-monooxygenase (Photinus pyralis) (UniProt P08659); test: firefly luciferase enzyme inhibitors, primary screen, biochemical, luminescence, purified enzyme, 2006 set (AID 1141); conditions: SteadyGlo luminescence, 30 min, higher = more signal, called active from +8 up or from −8 down;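 also: cell-free assay with purified firefly luciferase at 100 ng per well in PBS; test concentration not given here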
Sequence of Luciferin 4-monooxygenase (Photinus pyralis) (P08659 whole entry, looked up): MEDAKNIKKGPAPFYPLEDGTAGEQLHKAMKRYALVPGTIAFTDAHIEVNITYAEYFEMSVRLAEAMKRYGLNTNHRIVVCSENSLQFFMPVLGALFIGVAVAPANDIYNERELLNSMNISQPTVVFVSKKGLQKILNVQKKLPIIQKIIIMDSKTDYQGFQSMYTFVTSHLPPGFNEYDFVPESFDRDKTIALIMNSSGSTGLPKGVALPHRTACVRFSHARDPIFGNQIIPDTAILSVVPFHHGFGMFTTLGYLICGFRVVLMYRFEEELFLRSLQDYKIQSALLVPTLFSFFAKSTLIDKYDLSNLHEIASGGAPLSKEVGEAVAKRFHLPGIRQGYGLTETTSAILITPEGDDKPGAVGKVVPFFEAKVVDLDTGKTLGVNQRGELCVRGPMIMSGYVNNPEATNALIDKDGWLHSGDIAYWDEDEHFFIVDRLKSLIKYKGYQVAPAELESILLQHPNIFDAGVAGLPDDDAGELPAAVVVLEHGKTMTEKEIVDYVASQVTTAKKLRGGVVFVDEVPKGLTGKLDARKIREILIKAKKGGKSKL

Sequence of Focal adhesion kinase 1 (Homo sapiens) (Q05397 whole entry, looked up): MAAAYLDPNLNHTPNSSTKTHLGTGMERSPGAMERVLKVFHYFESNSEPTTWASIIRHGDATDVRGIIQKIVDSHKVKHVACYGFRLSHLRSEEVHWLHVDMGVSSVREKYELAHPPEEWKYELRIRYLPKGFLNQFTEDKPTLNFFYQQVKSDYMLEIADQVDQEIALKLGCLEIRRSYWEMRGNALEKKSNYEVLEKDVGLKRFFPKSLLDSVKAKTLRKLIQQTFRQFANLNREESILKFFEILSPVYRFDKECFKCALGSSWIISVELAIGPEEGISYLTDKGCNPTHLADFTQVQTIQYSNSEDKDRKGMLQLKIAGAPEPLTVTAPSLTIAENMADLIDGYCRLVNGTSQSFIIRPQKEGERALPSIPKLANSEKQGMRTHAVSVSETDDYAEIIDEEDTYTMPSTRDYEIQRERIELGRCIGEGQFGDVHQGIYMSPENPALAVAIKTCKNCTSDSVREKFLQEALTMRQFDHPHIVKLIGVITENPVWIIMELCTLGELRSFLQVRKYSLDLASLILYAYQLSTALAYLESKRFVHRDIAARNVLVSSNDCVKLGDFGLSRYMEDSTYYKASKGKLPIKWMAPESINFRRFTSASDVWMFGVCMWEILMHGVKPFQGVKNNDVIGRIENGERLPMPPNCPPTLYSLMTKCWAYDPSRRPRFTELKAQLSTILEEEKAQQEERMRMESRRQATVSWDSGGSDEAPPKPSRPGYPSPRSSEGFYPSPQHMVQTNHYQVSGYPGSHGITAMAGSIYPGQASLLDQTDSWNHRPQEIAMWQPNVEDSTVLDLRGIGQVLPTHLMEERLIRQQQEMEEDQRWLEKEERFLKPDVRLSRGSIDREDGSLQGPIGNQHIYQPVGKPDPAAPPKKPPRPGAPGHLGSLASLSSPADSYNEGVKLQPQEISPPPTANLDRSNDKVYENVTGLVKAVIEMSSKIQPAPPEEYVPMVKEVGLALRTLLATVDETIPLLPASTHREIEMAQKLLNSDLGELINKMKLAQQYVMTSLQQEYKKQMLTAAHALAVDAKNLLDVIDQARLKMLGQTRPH
Sequence of Fibroblast growth factor 2 (Homo sapiens) (P09038 whole entry, looked up): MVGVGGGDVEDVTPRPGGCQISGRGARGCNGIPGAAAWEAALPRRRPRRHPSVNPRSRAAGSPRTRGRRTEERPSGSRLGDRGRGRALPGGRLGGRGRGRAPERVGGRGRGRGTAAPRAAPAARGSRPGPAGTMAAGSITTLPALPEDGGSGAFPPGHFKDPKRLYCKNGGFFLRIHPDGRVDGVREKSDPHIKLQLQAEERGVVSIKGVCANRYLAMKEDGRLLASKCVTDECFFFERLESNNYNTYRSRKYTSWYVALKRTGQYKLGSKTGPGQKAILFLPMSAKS
Sequence of Follistatin (Homo sapiens) (P19883 whole entry, looked up): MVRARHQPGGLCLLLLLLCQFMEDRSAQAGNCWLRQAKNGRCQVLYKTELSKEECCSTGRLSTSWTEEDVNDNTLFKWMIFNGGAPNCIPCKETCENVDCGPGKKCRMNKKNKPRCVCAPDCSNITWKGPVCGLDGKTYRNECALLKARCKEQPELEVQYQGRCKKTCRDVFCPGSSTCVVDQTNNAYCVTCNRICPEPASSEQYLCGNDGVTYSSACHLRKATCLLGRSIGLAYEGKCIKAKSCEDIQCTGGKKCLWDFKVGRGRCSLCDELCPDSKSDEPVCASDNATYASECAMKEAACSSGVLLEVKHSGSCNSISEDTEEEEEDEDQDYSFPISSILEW

Compound	composite z-score [1]	composite z-score [2]	composite z-score [3]	composite z-score [4]	composite z-score [5]	composite z-score [6]	z-score [7]	composite z-score (Lefty1)	composite z-score [8]	z-score [9]
CCCCC(=C=CC[C@H](O)c1ccc(CO)o1)CCO	0.149	0.661	0.323	-0.884	0.986	0.662	0.164	0.738	0.0416	-0.783 (inactive)
CCCN1C(=O)[C@@]2(c3ccc([N+](=O)[O-])cc3)CC(=O)N(CC34CC5CC(CC(C5)C3)C4)[C@@H]2c2ccc(CO)cc21	-0.0371	-1.01	0.195	-0.171	1.23	1.12	-0.284	-0.0689	-0.0176	-0.366 (inactive)
O=C(NCc1ccc(F)cc1)[C@H]1C[C@H]2C(=O)N3CCC[C@H]3C(=O)N2[C@H]1c1ccc(O)cc1	-0.279	-0.825	-0.753	0.137	0.699	0.75	-0.0591	-0.557	-0.554	-0.0877 (inactive)
O=C1[C@@H]2[C@@H](CC(COc3ccccc3)=C([C@H](O)CCc3ccccc3)[C@@H]2CO)C(=O)N1Cc1ccccc1	1.71	0.332	1.2	0.724	0.561	0.175	2.07	0.715	0.124	-0.172 (inactive)
C=CCC(OC(C)=O)[C@@H]1[C@@H](N(Cc2ccc(-c3ccccc3)cc2)C(=O)c2cccc3ccccc23)c2cc(OCCCO)ccc2N1C(=O)Cc1ccc(OC)cc1 (stereo not given in full)	0.118	-0.0598	-0.109	0.698	0.921	0.285	0.508	0.0844	0.175	0.706 (inactive)
O=C1OCCC=C[C@H]2OC34C=CCN(c5ccc6ccccc6c5)C(=O)[C@H]3N(CCO)C(=O)[C@@H]4C12 (stereo not given in full)	-0.75	-0.803	-0.101	-0.318	-0.129	-0.909	-0.522	-0.472	-0.117	-0.207 (inactive)
CC(C)C(=C=CC[C@H](O)c1ccccc1OCCO)C[C@H](O)COCc1ccccc1	1.12	-0.141	-0.27	-0.513	-0.0978	0.107	0.742	0.346	0.133	-0.961 (inactive)
COc1ccc([Si](C)(C)[C@H]2[C@H](CC(=O)N3Cc4ccccc4C[C@H]3CO)O[C@@]3(C(=O)N(c4ccccc4)c4ccccc43)[C@@H]2C)cc1	1.27	1.19	0.0758	0.96	1.37	1.64	1.78	1.48	0.771	0.16 (inactive)
COC(=O)[C@@]1(Cc2ccc(OC)cc2)[C@H]2c3cc(C(=O)N4CCCC4)n(CCn4cc([N+](=O)[O-])nc4C)c3C[C@H]2CN1C(=O)c1ccccc1	3.4	1.2	1.07	1	0.116	-0.322	1.33	-0.19	0.907	1.22 (inactive)
CCOC(=O)C1=C[C@@H](C(C)(C)C)N(S(=O)(=O)c2ccc(C)cc2)[C@H]1c1ccc(C#N)cc1	1.16	1.23	0.637	0.996	0.599	0.0014	1.53	0.307	1.08	1.82 (inactive)
NC(=O)N1C(=O)C2C(C1=O)C1C=C(CCCO)C2C(c2ccc(CN3CCCC3)cc2)N1Cc1sc2ccccc2c1Cl (stereo not given)	0.17	0.1	0.39	-0.109	0.301	-0.145	0.947	-0.131	0.394	-0.286 (inactive)
COc1cc(CO)cc(I)c1O[C@H]1C=C(C(=O)NCCO)C[C@@H](NC2CCCCCC2)[C@@H]1O	0.34	1.14	-0.433	0.794	0.931	1.01	1.88	1.37	0.246	4.69 (inactive)
COC(=O)C(CC#Cc1ccc2c(c1)[C@]1(C(=O)N2)[C@H](c2ccccc2OCCO)N2[C@H](c3ccccc3)[C@H](c3ccccc3)OC(=O)[C@H]2[C@@H]1C(=O)N1CCc2cc(OC)c(OC)cc2C1)C(=O)OC	1.3	1.21	0.317	0.601	1.32	0.667	-0.668	0.896	0.28	-0.242 (inactive)
O=C1O[C@@H](c2ccccc2)[C@@H](c2ccccc2)N2[C@@H](c3ccccc3OCCO)[C@]3(C(=O)Nc4ccc(C#CCCO)cc43)[C@@H](C(=O)NC[C@H](O)c3ccccc3)[C@H]12	1.32	1.25	1.06	0.847	1.27	0.835	-0.928	0.831	0.891	0.808 (inactive)
CCCC[C@H]1OB(O)C[C@H]2C1=C(COc1ccccc1)C[C@H]1C(=O)C=CC(=O)[C@H]12	0.219	0.398	0.628	0.951	1.06	0.696	1.04	1	0.22	-2.36 (inactive)
[N-]=[N+]=NCc1ccccc1[C@@H]1OC(c2ccc(OCCCO)cc2)=N[C@]1(Cc1ccccc1N=[N+]=[N-])C(=O)NCC(O)CO (stereo not given in full)	2.76	1.2	0.955	0.911	1.05	1.26	0.637	-0.459	1.22	-2.1 (inactive)
COc1ccc([Si](C)(C)[C@H]2[C@H](CC(=O)N3Cc4ccccc4C[C@H]3CO)O[C@@]3(C(=O)N(C)c4c(Br)cc(C)cc43)[C@@H]2C)cc1	0.533	0.777	0.172	0.636	1.34	1.24	-0.224	1.58	0.655	-0.0165 (inactive)
CC(C)(C)N1CC=CC23O[C@@H]4/C=C\CCCOC(=O)C4[C@H]2C(=O)N(CCCCCO)[C@@H]3C1=O (stereo not given in full)	-1.23	-0.75	-0.716	-0.865	-1.06	-0.594	-0.137	-1.4	-0.408	0.215 (inactive)
COc1cc(OC)c(C(O)C2C=CC3C(=O)N(c4ccccc4)C(=O)C3N2Nc2ccc(C(C)C)cc2)cc1Br (stereo not given)	-0.0881	1.21	0.441	0.885	0.806	0.0421	0.568	-0.112	1.2	-1.71 (inactive)
CO[C@H]1O[C@H](CO)[C@@H](OC(=O)Nc2ccc3c(c2)OCO3)[C@H](OC(=O)Nc2ccccc2-c2ccccc2)[C@H]1OC(=O)Nc1ccccc1-c1ccccc1	1.73	1.26	1.17	0.435	0.694	0.819	-0.559	-0.152	0.331	-1.22 (inactive)
COC(=O)[C@@]1(Cc2ccccc2)[C@H]2c3cc(C(=O)N(C)C)n(CCO)c3C[C@H]2CN1C(=O)c1ccccc1	1.86	1.16	1.89	1.02	-0.535	-0.541	0.628	-0.986	1.41	2.11 (inactive)
COCC(=C=CC[C@H](O)c1ccccc1OCCO)C[C@H](O)COCc1ccccc1	2.34	1.19	0.516	0.272	0.792	0.659	1.26	0.632	0.0903	-1.06 (inactive)
